From PubChem BioAssay (EPA / NIEHS) come the findings set out here.

The term AC50 denotes the concentration at which the activity in the assay is half-maximal.

The target in assay [1] is Nuclear respiratory factor 1 (Homo sapiens) (UniProt Q16656). As to the kind of experiment: ATG_NRF1_CIS: Attagene CIS-FACTORIAL HepG2 Assay for human Nuclear Respiratory Factor 1 (NRF1) Orphan Gene (AID 2282987). The conditions noted are these: HepG2 NRF1 cis-element reporter, Attagene multiplex; actives raise or lower the signal. The method, boiled down:
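Endogenous NRF1-driven reporter transcription measured in transiently transfected human HepG2 liver cells. Readout: reporter mRNA by RT-PCR and capillary electrophoresis with fluorescence detection, 24 h post-dosing. Gain or loss of signal fitted relative to DMSO baseline.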

Assay [2] can be described thus: ATG_NFI_CIS: Attagene CIS-FACTORIAL HepG2 Assay for human Nuclear Factor I (NFI) (AID 2282989). The conditions noted are these: HepG2 cis-regulatory reporter, NFI response element transcription; actives raise or lower the signal. An outline of the steps:
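Multiplexed cis-reporter system in human HepG2 cells reports native TF activity as reporter mRNA induction 24 h post-dose. Fragments labelled with 6-FAM, HpaI-digested and resolved by capillary electrophoresis; activity fitted both directions versus DMSO.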

Assay [3] deals with Myc proto-oncogene protein (Homo sapiens) (UniProt P01106). In words: ATG_Myc_CIS: Attagene CIS-FACTORIAL HepG2 Assay for human Myelocytomatosis (Myc) Proto-Oncogene Transcription Factor (AID 2282990). The conditions noted are these: HepG2, Attagene cis-reporter transcription factor activity; actives raise or lower the signal. The method, boiled down: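 Read-out: fluorescent reporter mRNA fragments resolved by capillary electrophoresis after RT-PCR. Human HepG2 liver cells carried transfected cis-element reporter units and were dosed for 24 h. Gain or loss of signal fitted relative to DMSO baseline.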
Chain of Myc proto-oncogene protein (Homo sapiens) (P01106 whole entry, looked up, the tested form may be a part): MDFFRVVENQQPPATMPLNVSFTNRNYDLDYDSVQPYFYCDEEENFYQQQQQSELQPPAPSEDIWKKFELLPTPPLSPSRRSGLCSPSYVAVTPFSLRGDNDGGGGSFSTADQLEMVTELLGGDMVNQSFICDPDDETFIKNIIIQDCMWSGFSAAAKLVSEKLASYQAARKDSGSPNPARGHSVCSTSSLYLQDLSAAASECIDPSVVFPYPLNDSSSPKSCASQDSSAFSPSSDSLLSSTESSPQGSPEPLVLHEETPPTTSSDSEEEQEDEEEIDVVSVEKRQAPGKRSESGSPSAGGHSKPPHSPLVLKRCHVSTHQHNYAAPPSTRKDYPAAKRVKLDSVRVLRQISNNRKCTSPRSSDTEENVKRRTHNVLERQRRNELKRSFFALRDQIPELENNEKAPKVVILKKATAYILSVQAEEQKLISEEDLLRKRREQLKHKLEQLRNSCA

The nature of assay [4]: ATG_NF_kB_CIS: Attagene CIS-FACTORIAL HepG2 Assay for human Nuclear Factor Kappa B (NF-kB) (AID 2282991). The conditions noted are these: HepG2 Attagene cis-factorial NF-kB reporter mRNA; actives raise or lower the signal. An outline of the steps: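 Read-out: reporter transcript levels quantified by RT-PCR plus capillary electrophoresis of 6-FAM-labelled, HpaI-cut fragments. Transfected HepG2 cells, 24 h compound exposure, endogenous NF-kB-driven cis element; gain or loss scored versus DMSO.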

Assay [5] can be described thus: ATG_NRF2_ARE_CIS: Attagene CIS-FACTORIAL HepG2 Assay for human Nuclear Factor Erythroid 2 Related Factor 2 (NFR2) response to Antioxidant Response Elements (ARE) (AID 2282992). The following applies: HepG2 Attagene ARE/NRF2 reporter, transcription factor activity; actives raise or lower the signal. The method, boiled down:
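Cis-factorial assay: transfected HepG2 reporter library, 24 h dosing, mRNA readout via RT-PCR/CE; DMSO-referenced bidirectional analysis.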

A short description of assay [6]: ATG_Oct_MLP_CIS: Attagene CIS-FACTORIAL HepG2 Assay for human Octamer-Binding Transcription Factor (Oct) (AID 2282993). The conditions noted are these: HepG2 Attagene cis-factorial Oct reporter, mRNA; actives raise or lower the signal. The method, boiled down:
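After 24 h compound exposure, transfected HepG2 cells were lysed for total RNA; reporter-specific cDNA was PCR-amplified, fluorescently labelled and sized by capillary electrophoresis. Bidirectional curve fitting used DMSO as baseline.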

The target of assay [7] is Cellular tumor antigen p53 (Homo sapiens) (UniProt P04637). As to the kind of experiment: ATG_p53_CIS: Attagene CIS-FACTORIAL HepG2 Assay for human p53 Transcription Factor (AID 2282994). The following applies: HepG2 p53 cis-element reporter, Attagene mRNA; actives raise or lower the signal. An outline of the steps: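 Using HepG2 hepatoma cells carrying cis-acting multiplexed reporters, mRNA induction is detected after a 24 h exposure. Gain- and loss-of-signal responses are fitted relative to DMSO-treated cells.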
Chain of Cellular tumor antigen p53 (Homo sapiens) (P04637 whole entry, looked up): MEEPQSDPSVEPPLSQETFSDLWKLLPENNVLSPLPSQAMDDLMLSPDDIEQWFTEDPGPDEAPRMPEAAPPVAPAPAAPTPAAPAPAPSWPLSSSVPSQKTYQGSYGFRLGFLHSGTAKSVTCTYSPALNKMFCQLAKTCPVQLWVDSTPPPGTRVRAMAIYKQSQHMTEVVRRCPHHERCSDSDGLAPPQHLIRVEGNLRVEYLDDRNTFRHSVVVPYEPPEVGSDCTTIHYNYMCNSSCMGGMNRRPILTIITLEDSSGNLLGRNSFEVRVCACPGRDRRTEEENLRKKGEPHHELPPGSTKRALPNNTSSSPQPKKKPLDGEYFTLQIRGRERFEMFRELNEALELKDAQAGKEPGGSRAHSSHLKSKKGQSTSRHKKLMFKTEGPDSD

The nature of assay [8]: BSK_3C_TissueFactor: BioMAP Diversity Plus: 3C Assay for Tissue Factor Biomarker Activity (AID 2282997). The conditions noted are these: BioMAP 3C HUVEC, tissue factor biomarker readout; actives raise or lower the signal. An outline of the steps: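 ELISA read-out of Tissue Factor levels on human umbilical vein endothelium collected 24 h after chemical dosing. Gain or loss of signal was fitted relative to DMSO.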

The nature of assay [9]: BSK_3C_VCAM1: BioMAP Diversity Plus: 3C Assay for Vascular cell adhesion molecule 1 (VCAM1) Biomarker Activity (AID 2282999). The following applies: BioMAP 3C HUVEC, VCAM1 ELISA, cytokine-stimulated; actives raise or lower the signal. The method, boiled down:
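Human umbilical vein endothelial cells (3C system), biomarker read by ELISA 24 h after dosing; bidirectional fit against DMSO baseline. Cytotoxicity tracked by SRB total-protein staining in parallel cultures at biomarker time.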
In general terms: An ELISA detects its analyte on a solid surface through an enzyme-linked reagent.

Assay [10] can be described thus: BSK_4H_Eotaxin3: BioMAP Diversity Plus: 4H Assay for Eotaxin 3 Biomarker Activity (AID 2283000).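 On outcome: CCL26 protein level quantified by ELISA in parallel with SRB cytotoxicity check.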 The following applies: primary human endothelial cells (HUVEC); actives raise or lower the signal. An outline of the steps: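 Chemicals were added to human umbilical vein endothelium cultures, and Eotaxin-3 was quantified by ELISA at 24 h. Values were derived by bidirectional fitting with DMSO serving as negative control and activity baseline.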

Assay [11] deals with human Peroxisome Proliferator-activated Receptor alpha (PPARa), PPARA (gene 5465) (UniProt Q07869). As to the kind of experiment: ATG_PPARa_TRANS: Attagene TRANS-FACTORIAL HepG2 Assay for human Peroxisome Proliferator-activated Receptor alpha (PPARa) (AID 2283001; active means hit-call score of the fitted dose curve at least 0.9, where 1 is the maximum). The method, boiled down:
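Measures transcriptional activity of an exogenous chimeric PPARa-Gal4 protein in transiently transfected HepG2 cells after 24 h dosing. Reporter mRNA quantified via RT-PCR and capillary electrophoresis; DMSO served as negative control.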

In assay [12] the target is human Peroxisome Proliferator-activated Receptor delta (PPARd), PPARD (gene 5467) (UniProt Q03181). As to the kind of experiment: ATG_PPARd_TRANS: Attagene TRANS-FACTORIAL HepG2 Assay for human Peroxisome Proliferator-activated Receptor delta (PPARd) (AID 2283002; active means hit-call score of the fitted dose curve at least 0.9, where 1 is the maximum). The method, boiled down: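 Read-out: reporter mRNA induction, quantified by fluorescent RT-PCR products resolved by capillary electrophoresis. Human HepG2 liver cells carried transiently transfected Gal4-UAS reporter constructs with chimeric NR-Gal4 fusions. Cells were dosed for 24 h; DMSO served as baseline.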
Chain of human Peroxisome Proliferator-activated Receptor delta (PPARd), PPARD (gene 5467) (Q03181 whole entry, looked up, the tested form may be a part): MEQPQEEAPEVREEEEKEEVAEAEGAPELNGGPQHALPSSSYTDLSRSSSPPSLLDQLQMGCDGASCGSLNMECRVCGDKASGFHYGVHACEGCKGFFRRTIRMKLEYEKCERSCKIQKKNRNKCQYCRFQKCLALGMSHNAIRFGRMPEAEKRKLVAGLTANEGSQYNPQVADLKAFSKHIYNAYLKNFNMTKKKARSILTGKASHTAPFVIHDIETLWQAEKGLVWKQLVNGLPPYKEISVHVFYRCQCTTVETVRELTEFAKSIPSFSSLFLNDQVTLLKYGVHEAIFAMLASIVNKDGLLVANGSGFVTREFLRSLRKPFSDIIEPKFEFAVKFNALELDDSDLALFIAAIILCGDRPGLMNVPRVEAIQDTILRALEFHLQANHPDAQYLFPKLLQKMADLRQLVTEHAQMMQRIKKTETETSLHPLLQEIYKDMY

Read-out in assay [13]: Intercellular Adhesion Molecule 1 (ICAM1), ICAM1 (gene 3383)
As to the kind of experiment: BSK_3C_ICAM1: BioMAP Diversity Plus: 3C Assay for Intercellular Adhesion Molecule 1 (ICAM1) Biomarker Activity (AID 2283003). The following applies: primary human endothelial cells (HUVEC); actives raise or lower the signal. An outline of the steps:
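Primary human umbilical vein endothelial cells in the BioMAP 3C system were exposed to chemicals for 24 h, then ICAM-1 was quantified by ELISA. Activity was fitted bidirectionally against the DMSO negative control baseline.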

The nature of assay [14]: BSK_3C_Proliferation: Cell Proliferation Assessment in the BioMAP Diversity Plus: 3C Assay (AID 2283006).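 On AC50: potency may reflect either rise or fall in cell number versus DMSO.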 The following applies: primary human endothelial cells (HUVEC). An outline of the steps:
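Human umbilical vein endothelial cells were grown sub-confluent and exposed to chemical for 48 h, then fixed with 10% TCA and stained with 0.1% sulforhodamine B; absorbance at 560 nm gave relative cell number, fitted bidirectionally against DMSO baseline.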

The target in assay [15] is Peroxisome proliferator-activated receptor gamma (Homo sapiens) (UniProt P37231). As to the kind of experiment: ATG_PPARg_TRANS: Attagene TRANS-FACTORIAL HepG2 Assay for human Peroxisome Proliferator-activated Receptor-gamma (PPARg) (AID 2283007; active means hit-call score of the fitted dose curve at least 0.9, where 1 is the maximum). The method, boiled down:
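Read-out: reporter mRNA induction, detected by fluorescence after RT-PCR and capillary electrophoresis. Transiently transfected human HepG2 liver cells carrying a chimeric NR-Gal4 construct were dosed for 24 h; activity was fitted upward relative to DMSO.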

The target in assay [16] is Nuclear receptor subfamily 1 group I member 2 (Homo sapiens) (UniProt O75469). In words: ATG_PXR_TRANS: Attagene TRANS-FACTORIAL HepG2 Assay for human Pregnane X Receptor (PXR) (AID 2283008; active means hit-call score of the fitted dose curve at least 0.9, where 1 is the maximum). The method, boiled down:
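Fluorescence intensity of FAM-labelled, HpaI-digested reporter amplicons, separated by capillary electrophoresis, quantifies induction. HepG2 cells with PXR-Gal4 trans-reporter system were exposed 24 h; DMSO defines baseline.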

A short description of assay [17]: BSK_3C_uPAR: BioMAP Diversity Plus: 3C Assay for Urokinase-type plasminogen activator receptor (uPAR) Biomarker Activity (AID 2282998). The following applies: BioMAP 3C HUVEC, uPAR biomarker ELISA; actives raise or lower the signal. The method, boiled down: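 Values derive from bidirectional curve fitting relative to DMSO, which served as baseline of activity. uPAR was measured by ELISA in human umbilical vein endothelial primary cultures 24 h after compound addition.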

For assay [18], the target named is Retinoic acid receptor alpha (Homo sapiens) (UniProt P10276). In words: ATG_RARa_TRANS: Attagene TRANS-FACTORIAL HepG2 Assay for human Retinoic Acid Receptor alpha (RARa) (AID 2283005; active means hit-call score of the fitted dose curve at least 0.9, where 1 is the maximum). The method, boiled down: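 HepG2 transiently transfected with multiplex GAL4-UAS reporter units including a human RARa–GAL4 chimera; 24 h compound exposure. Reporter mRNA quantified by RT-PCR, 6-FAM labeling and capillary electrophoresis; gain of signal versus DMSO.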
Chain of Retinoic acid receptor alpha (Homo sapiens) (P10276 whole entry, looked up, the tested form may be a part): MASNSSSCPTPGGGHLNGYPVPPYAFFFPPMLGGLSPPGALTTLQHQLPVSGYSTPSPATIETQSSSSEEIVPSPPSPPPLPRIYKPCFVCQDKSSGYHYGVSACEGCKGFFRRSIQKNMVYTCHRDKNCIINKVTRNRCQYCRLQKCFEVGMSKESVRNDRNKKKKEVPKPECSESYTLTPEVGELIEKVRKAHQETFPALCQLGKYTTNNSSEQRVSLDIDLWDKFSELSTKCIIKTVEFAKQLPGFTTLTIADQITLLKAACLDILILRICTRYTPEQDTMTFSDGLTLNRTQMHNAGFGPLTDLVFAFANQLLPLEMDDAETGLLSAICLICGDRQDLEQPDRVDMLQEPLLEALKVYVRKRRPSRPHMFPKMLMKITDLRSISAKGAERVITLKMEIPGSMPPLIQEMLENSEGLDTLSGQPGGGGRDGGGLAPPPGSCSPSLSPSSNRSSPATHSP

Several values for one entry are separate records, joined by “and”; a condition that tells them apart may be missing. Equal values may be shown once. Results filed as inconclusive are left out. Some structures have more than one record in an assay (separate samples or runs), and their calls can disagree. Activity calls are given as the source filed them. How the source made its calls, unless noted: active means hit-call score of the fitted dose curve at least 0.9, where 1 is the maximum; inactive means score below 0.9.

Chain of Nuclear respiratory factor 1 (Homo sapiens) (Q16656 whole entry, looked up): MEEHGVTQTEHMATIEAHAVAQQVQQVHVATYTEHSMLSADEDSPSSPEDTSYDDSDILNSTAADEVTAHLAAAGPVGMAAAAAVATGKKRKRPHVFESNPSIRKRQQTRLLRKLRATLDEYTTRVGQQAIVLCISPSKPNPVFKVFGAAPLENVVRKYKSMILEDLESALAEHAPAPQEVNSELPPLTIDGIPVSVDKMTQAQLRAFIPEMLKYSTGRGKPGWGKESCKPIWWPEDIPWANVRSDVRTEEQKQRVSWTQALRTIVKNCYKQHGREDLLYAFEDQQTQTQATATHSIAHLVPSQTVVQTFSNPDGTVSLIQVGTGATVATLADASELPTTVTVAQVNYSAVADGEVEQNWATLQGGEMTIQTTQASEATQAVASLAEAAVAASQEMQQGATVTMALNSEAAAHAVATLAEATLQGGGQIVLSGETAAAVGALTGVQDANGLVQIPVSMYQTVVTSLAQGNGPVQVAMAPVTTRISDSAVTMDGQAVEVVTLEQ
Chain of human Peroxisome Proliferator-activated Receptor alpha (PPARa), PPARA (gene 5465) (Q07869 whole entry, looked up, the tested form may be a part): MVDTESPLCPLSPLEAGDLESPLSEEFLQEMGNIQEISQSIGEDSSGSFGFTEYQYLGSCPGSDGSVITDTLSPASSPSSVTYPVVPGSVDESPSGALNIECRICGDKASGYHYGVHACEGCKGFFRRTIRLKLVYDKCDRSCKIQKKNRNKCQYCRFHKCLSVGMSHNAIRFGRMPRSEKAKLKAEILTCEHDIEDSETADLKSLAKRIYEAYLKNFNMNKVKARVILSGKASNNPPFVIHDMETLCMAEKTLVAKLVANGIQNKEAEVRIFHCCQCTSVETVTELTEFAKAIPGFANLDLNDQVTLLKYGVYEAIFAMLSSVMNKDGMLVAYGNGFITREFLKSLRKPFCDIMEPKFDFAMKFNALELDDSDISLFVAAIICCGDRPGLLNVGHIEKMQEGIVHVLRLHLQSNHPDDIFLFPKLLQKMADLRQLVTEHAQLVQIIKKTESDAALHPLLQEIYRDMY
Chain of Nuclear receptor subfamily 1 group I member 2 (Homo sapiens) (O75469 whole entry, looked up, the tested form may be a part): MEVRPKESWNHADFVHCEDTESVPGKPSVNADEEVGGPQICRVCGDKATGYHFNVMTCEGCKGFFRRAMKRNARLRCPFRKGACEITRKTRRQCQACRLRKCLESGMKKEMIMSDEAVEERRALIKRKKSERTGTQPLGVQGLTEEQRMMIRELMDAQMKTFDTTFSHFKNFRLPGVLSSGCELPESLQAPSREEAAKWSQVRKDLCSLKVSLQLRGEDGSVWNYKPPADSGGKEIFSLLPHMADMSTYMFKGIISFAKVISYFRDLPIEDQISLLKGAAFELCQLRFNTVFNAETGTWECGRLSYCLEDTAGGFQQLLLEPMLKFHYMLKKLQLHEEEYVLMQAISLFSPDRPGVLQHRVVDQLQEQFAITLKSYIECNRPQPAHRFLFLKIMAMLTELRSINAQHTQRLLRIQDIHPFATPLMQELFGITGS
Chain of Peroxisome proliferator-activated receptor gamma (Homo sapiens) (P37231 whole entry, looked up, the tested form may be a part): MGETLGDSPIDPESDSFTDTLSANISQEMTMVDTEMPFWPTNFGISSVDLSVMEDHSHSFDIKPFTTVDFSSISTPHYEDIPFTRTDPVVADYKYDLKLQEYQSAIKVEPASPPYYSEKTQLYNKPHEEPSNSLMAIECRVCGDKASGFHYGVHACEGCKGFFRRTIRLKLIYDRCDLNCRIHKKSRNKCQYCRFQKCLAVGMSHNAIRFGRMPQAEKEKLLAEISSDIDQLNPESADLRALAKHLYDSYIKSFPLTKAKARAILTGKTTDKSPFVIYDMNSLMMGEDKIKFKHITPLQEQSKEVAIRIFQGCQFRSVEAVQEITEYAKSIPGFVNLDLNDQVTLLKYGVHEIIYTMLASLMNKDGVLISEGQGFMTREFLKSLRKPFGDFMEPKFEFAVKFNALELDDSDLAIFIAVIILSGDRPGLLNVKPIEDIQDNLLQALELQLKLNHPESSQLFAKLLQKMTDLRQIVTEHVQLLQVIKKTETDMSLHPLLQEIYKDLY

Turning to `CCOC(C=C(C)CCC=C(C)C)OCC`, the compound was classed as inactive in assay [1], in assay [2], in assay [3], in [4], in assay [6] and in assay [7]. Also, the compound was called inactive in [11] and in [12]. Moreover, the AC50 in assay [5] was 46.5 µM (active); in assay [8], 30.9 µM (active); in [9] it was 34 µM (active); in [10] it was 29.3 µM (active); in assay [13], 34.5 µM (active); in assay [14], 28.1 µM (active). The AC50 in [15] was 15.3 µM (active); in assay [16] it was 26.5 µM (active).
As to `CCN(CC)c1ccc2c(c1)Oc1cc(N(CC)CC)ccc1C21OC(=O)c2ccccc21`, the result in [1], in [2], in assay [3], in assay [4], in assay [6] and in assay [7] was inactive. In addition, the result in assay [9], in assay [10], in assay [12] and in assay [13] was inactive. Also, the AC50 in [5] was 34.8 µM (active); in assay [8], 2.97 µM (active); in [17], 11.2 µM (active); in assay [14], 5.03 µM (active); in assay [15], 17.6 µM (active); in [16] it was 0.348 µM (active).
For the compound `C=C(C)C(=O)OCC(F)(F)C(F)(F)C(F)(F)C(F)F`, the result in assay [1], in assay [2], in assay [3], in assay [4], in [5] and in [6] was inactive. The outcome in assay [7], in [8], in [9], in [10], in [11] and in [12] was inactive. Also, the result in assay [13], in assay [18], in [14], in assay [15] and in [16] was inactive.
Regarding `FC(F)(F)C(F)(F)C(F)(F)CC1CO1` (configuration not stated), the result in assay [1], in [2], in [3], in assay [4], in assay [5] and in [6] was inactive. In addition, the compound was called inactive in assay [7], in [8], in [9], in assay [10], in [11] and in [13]. Besides, the outcome in [14], in assay [15] and in [16] was inactive.
For `C=CC(=O)OCCC(F)(F)C(F)(F)C(F)(F)C(F)(F)F`, the outcome in assay [1], in assay [2], in assay [3], in [4], in assay [6] and in assay [7] was inactive. The outcome in assay [17], in assay [10], in assay [11], in assay [12], in [13] and in assay [15] was inactive. In addition, the call in [16] was inactive. In addition, the AC50 in assay [5] is 98.8 µM (active); in assay [8] it was 22.2 µM (active) and 26.3 µM (active); in assay [9] it was 16.6 µM (active) and 15.6 µM (active); in [14] it was 30 µM (active) and 32.6 µM (active).
Regarding `OCC(F)(F)C(F)(F)C(F)(F)C(F)(F)C(F)(F)C(F)(F)CO`, the compound was classed as inactive in assay [1], in assay [2], in [3], in assay [4], in assay [5] and in [6]. Moreover, the outcome in assay [7], in [8], in [9], in assay [10], in [11] and in assay [13] was inactive. For the same compound, the outcome in assay [14], in assay [15] and in [16] was inactive. For the same compound, in assay [14], the AC50 is 15.6 µM (active).
With `CCN(CC)c1ccc(C=O)c(O)c1`, the result in [1], in assay [2], in assay [3], in assay [4], in [5] and in [6] was inactive. For the same compound, the result in assay [8], in assay [17], in assay [9], in [10], in assay [13] and in assay [14] was inactive. Moreover, the call in [16] was inactive. Also, the figures for the AC50 in assay [7] and in assay [15] were 70.5 µM (active) and 15.3 µM (active), respectively.
